In the library only some 6.1% were active in any assay of this set; here they are far more common.
TGFb SMAD3 inh: qHTS for Inhibitors of TGF-b | HepG2 CAGA-GFP TGF-b/SMAD3 reporter, GFP fluorescence, 18 h; TGF-beta stimulated, 500 pg/mL final | Potency, µM (doses to about 46.1 µM), hits mostly inhibitors | actives 1.2% (n = 410,000); also: nearly all actives have a fitted effect of over 65% in size
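Inhibition of TGF-beta-driven CAGA-GFP reporter expression in HEPG2 cells is measured by cellular GFP fluorescence after 18 h stimulation with 500 pg/mL recombinant TGF-beta in 1% FBS medium at 37 degrees C.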
ATXN2 expr inh: Primary qHTS for Inhibitors of ATXN expression | HEK-293 ATXN2-luciferase reporter, luminescence, 24 h | Potency, µM (doses to about 57 µM), actives largely listed as inhibitors | actives 0.72% (n = 360,000) | AID 1745845, 2022; also: nearly all actives have a fitted effect of over 55% in size
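qHTS (up to 57 uM final) was run with 24 h compound exposure of reporter cells at 37 °C. Each well was multiplexed: SteadyGlo luminescence measured ATXN2-luciferase expression after a fluorogenic Gly-Phe-AFC viability readout (25 uM final).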
VP16 counter: VP16 counterscreen qHTS for inhibitors of ROR gamma transcriptional activity; actives 3.5% (n = 310,000); AID 2546, 2010; Drosophila S2 Gal4-VP16 UAS-luciferase, luminescence, 20 h; Potency, µM (doses to about 53.6 µM), actives largely listed as inhibitors;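 also: Gal4-VP16 expression switched on by copper sulfate through the metallothionein promoter; nearly all actives have a fitted effect of over 50% in size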
S2 tox: Viability Counterscreen for Primary qHTS for Inhibitors of ATXN expression. Potency, µM (doses to about 56.7 µM), usual class: cytotoxic. actives 0.49% (n = 400,000). S2 cells (HEK-293 line with an ATXN2-luciferase reporter) viability, CellTiter-Fluor protease fluorescence, 24 h; also: nearly all actives have a fitted effect of over 40% in size
HepG2 viability: qHTS for Inhibitors of TGF-b: Cytotox Counterscreen; AID 588856, 2011; HepG2 CAGA-GFP viability, ATP luminescence, 18 h; actives 0.76% (n = 410,000); Potency, µM (titrated, usually from 46.1 µM), usual class: cytotoxic
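CellTiter-Glo luminescence gave cytotoxicity after 18 hours at 37 degrees C. The cells were HepG2 CAGA-GFP in 1% FBS DMEM, stimulated with 500 pg/mL TGF-beta after compound addition. %Activity was normalised to no-cell wells (complete cell-killing) and DMSO (no toxicity), and curves were fitted and classified.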
RORgamma inh: qHTS for inhibitors of ROR gamma transcriptional activity; Drosophila S2 Gal4-RORgamma UAS-luciferase reporter, 20 h; Potency, µM (series often up to 53.6 µM), hits mostly inhibitors; actives 5.4% (n = 310,000); also: nearly all actives have a fitted effect of over 60% in size
Target sequence (P51450 whole entry, looked up, the tested form may be a part): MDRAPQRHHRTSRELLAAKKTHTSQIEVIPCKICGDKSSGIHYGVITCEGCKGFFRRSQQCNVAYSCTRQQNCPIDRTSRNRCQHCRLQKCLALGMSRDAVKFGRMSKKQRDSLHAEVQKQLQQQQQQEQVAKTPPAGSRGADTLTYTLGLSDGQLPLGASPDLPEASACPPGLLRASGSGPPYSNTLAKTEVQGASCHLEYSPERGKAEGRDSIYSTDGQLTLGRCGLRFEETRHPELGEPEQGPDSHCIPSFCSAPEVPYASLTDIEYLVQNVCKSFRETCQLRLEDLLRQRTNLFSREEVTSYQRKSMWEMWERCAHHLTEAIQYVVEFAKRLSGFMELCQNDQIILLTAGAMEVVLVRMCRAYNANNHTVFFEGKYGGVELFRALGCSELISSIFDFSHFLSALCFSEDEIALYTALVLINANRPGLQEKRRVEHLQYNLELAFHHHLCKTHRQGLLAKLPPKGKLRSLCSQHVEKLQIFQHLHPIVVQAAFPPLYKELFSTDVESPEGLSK
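Stably transfected Drosophila Schneider cells are the test system, with ROR gamma fused to Gal4 and luciferase under UAS control; luminescence is read after 20 hr of 700 uM copper sulfate induction at ambient temperature.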
A number is an active result; . = inactive; ? = inconclusive; / = no result shown; ! = a repeat was not active; [ ] = remark or other dose. Calls follow the shape of the dose curve; as a rule, active = well fitted curve in the direction sought with a large enough effect; inconclusive = small, poorly fitted or top-dose-only effect, or another doubt; inactive = no such curve, though single readings can be large; an effect the other way counts as inactive or inconclusive.

SMILES | TGFb SMAD3 inh | ATXN2 expr inh | VP16 counter | S2 tox | HepG2 viability | RORgamma inh
O=C(CCn1c(=O)c2cccn2c2cccnc21)N1CCN(c2cccc(C(F)(F)F)c2)CC1 | 11µM | / | / | / | . | /
Nc1[nH]c(C(=O)c2ccccc2)c(-c2ccc(Br)cc2)c1C(=O)NCCc1c[nH]c2ccccc12 | / | ? | / | 22µM | / | /
CN(C)c1nc(CN2CCCCC2c2cccnc2)nc2ccccc12 (stereo not given) | / | / | / | . | / | /
CCC(=O)NC(=S)Nc1ccc(NC(=O)COc2ccc(Cl)cc2Cl)cc1 | ? | . | ? | ? | . | 11.2µM
Cc1ccc(NC(=O)C2CCCN(S(=O)(=O)c3cn(C(C)C)cn3)C2)c(C)c1 (stereo not given) | ? | . | / | . | . | /
CCCN(CCC)CCNC(=O)C1CCN(c2nc3ccc(CC)cc3s2)CC1 | ? | / | / | / | . | /
COc1ccc(S(=O)(=O)N[C@@H](C)C(=O)OCC(=O)Nc2cc3oc4ccccc4c3cc2OC)cc1 | . | . | 16µM | . | . | ?
NC(=S)N/N=C1\CC(n2nnn(-c3cccc(Cl)c3)c2=S)C2COC1O2 (stereo not given) | . | . | ? | . | . | 4µM
NS(=O)(=O)c1ccc(CCNCc2cc(Cl)ccc2OCc2ccccc2)cc1 | 11.2µM | . | ? | . | . | ?
O=C(N/N=C/C=C\c1ccc([N+](=O)[O-])cc1)c1cccnc1 | . | . | ? | . | . | 5.6µM
CC1CCN(c2ccccc2NC(=S)NC(=O)C(C)(C)C)CC1 | ? | . | ? | . | . | 1.6µM
Cc1nc(N)nc(N)c1-c1ccc(Cl)c(Cl)c1 | ? | 7.9µM! | / | . | 0.63µM | /
CCOC(=O)C1=CCN(S(=O)(=O)c2ccccc2Br)C1c1cccc(Cl)c1 (stereo not given) | . | . | / | . | . | /
COc1cc(Br)c(CNc2cc(C)ccc2C)cc1OC | ? | / | . | . | . | .
CC1=C[C@@H]2[C@@H]([C@@H](O)C[C@@]3(C)[C@H]2C[C@@H](C)[C@]3(O)C(=O)CO)[C@@]2(C)Cc3cnn(-c4ccccc4)c3C=C12 | / | . | / | / | / | /
Clc1ccccc1-c1cc(NCc2cccnc2)ncn1 | / | / | . | / | / | .
CCOC(=O)c1cnc(-n2nc(C)cc2C)nc1Oc1ccccc1F | ? | . | ? | . | . | 5.01µM
O=C(c1ccoc1)N1CCOc2ccc(CN3CCC(Oc4cccnc4)CC3)cc2C1 | / | / | / | . | / | /
O=C(Nc1cccnc1Cl)c1cccs1 | . | . | . | ? | . | .
CC(C)CNC(=S)NC1CC2CCC(C1)N2Cc1ccccc1 (stereo not given) | . | . | ? | . | . | 10µM
CCN(CC)c1ccc(-c2nnc(SCC(=O)NCc3ccco3)n2C)cc1 | . | / | / | / | . | /
CCCCC/C=C\C/C=C\CCCCCCCC(=O)NC(C)c1ccccc1 (stereo not given) | / | . | / | . | / | /
Cc1ccc(-n2c(-c3ccccc3)c[n+]3c2CCc2ccccc2-3)c(C)c1 | ? | ? | 7.1µM | . | . | ?
Cc1cccc(C)c1-n1c(C)cc(/C=N/NC(=O)CSc2ncccn2)c1C | . | . | 15.8µM | . | . | ?
Nc1ncc(S(=O)(=O)NCc2ccc(Cl)cc2)cn1 | . | / | / | / | . | /
SMILES | TGFb SMAD3 inh | ATXN2 expr inh | VP16 counter | S2 tox | HepG2 viability | RORgamma inh
Cc1ccc(-n2c(SCc3cccc(F)c3)nc3[nH]ncc3c2=O)cc1C | ? | . | / | ? | 20µM | /
CCc1ccc(NC(=S)NC2CCN(Cc3ccccc3)CC2)cc1 | ? | . | ? | ? | . | 10µM
Cc1cccc(OC(C)C(=O)N2CCC(c3nc4ccccc4o3)CC2)c1C (stereo not given) | . | / | / | / | . | /
Brc1ccc(/C=N/Nc2ccccn2)cc1 | ? | . | . | . | . | ?
CSc1ncccc1C(=O)Nc1ccc(S(=O)(=O)Nc2nccs2)cc1 | . | . | . | . | . | .
COc1ccc(OC)c(S(=O)(=O)N2C(C)CCCC2C)c1 (stereo not given) | . | . | . | . | . | .
Cc1c(CN2CCC(CO)(Cc3cccc(C(F)(F)F)c3)CC2)c2ccccc2n1C | ? | 35µM | 8.9µM | / | 25µM | 7.1µM
